{
  "source": "PubChem BioAssay AID1469",
  "about": "(National Center for Advancing Translational Sciences (NCATS), 2008)",
  "note": "In all, about 280,000 compounds went through this assay and about 180 (0.064%) were called active. The sample holds actives, similar compounds and a random draw of the others, so the mix is not that of the screen. A number with no mark means an inactive call. Calls come from the whole dose curve; as a rule, active = well fitted inhibition curve with a large enough effect; inconclusive = small, poorly fitted or top-dose-only effect, or effect the other way; inactive = flat fitted curve, though single readings scatter.",
  "data": [
    {"molecular_target": "Thyroid hormone receptor beta (Homo sapiens) (UniProt P10828)", "sequence (P10828 whole entry, looked up)": "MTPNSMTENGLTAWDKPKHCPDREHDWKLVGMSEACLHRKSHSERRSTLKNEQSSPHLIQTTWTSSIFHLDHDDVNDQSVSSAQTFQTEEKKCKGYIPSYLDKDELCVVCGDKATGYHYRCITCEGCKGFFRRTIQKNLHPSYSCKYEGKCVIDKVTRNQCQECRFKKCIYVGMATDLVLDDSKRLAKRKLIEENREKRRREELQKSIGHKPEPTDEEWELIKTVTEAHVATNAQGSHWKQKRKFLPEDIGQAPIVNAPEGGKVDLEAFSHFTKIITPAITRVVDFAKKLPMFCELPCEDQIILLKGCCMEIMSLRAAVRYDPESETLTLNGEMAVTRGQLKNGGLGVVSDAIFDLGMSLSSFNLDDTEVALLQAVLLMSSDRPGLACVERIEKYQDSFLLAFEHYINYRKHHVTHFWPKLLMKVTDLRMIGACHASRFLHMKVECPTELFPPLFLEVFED", "assay": "qHTS for Inhibitors of the Interaction of Thyroid Hormone Receptor and Steroid Receptor Coregulator 2;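 note: plate controls were bound peptide for no effect and peptide without receptor for full effect; nearly all actives have a fitted effect of over 50% in size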", "conditions": "TRbeta-SRC2 peptide binding, fluorescence polarization, receptor liganded with 1 µM T3; series mostly up to 106 µM; activity change, negative = inhibition: at the top concentration", "method_in_brief": "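Fluorescence polarization of 20 nM Texas Red SRC2 peptide (20-aa NR interaction domain) bound to 0.6 uM human TRb ligand-binding domain, with 1 uM T3, after 5 hr at ambient temperature; inhibition seen as decreased polarization.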", "values": [
      {"compound": "CCCn1c2ccccc2c2cnn(CC(=O)NCC3CCN(Cc4ccc(C)cc4)CC3)c(=O)c21", "activity change, negative = inhibition": "0.484%"},
      {"compound": "CCc1ccccc1NC(=O)Cc1ccc(NC(=O)N2CCCCc3ccccc32)cc1", "activity change, negative = inhibition": "-8.69%"},
      {"compound": "Cn1c(=O)c2c(-c3ccccc3Br)n(Cc3ccccc3)cc2n(C)c1=O", "activity change, negative = inhibition": "-1.69%"},
      {"compound": "COc1ccc(-c2noc(CSc3nc(C)cc(=O)[nH]3)n2)cc1OC", "activity change, negative = inhibition": "-6.31%"},
      {"compound": "CCc1cccc(C)c1Nc1c(-c2ccc(N(C)C)cc2)nc2ncccn12", "activity change, negative = inhibition": "7.62%"},
      {"compound": "CCNS(=O)(=O)c1cc(-c2nnc(Nc3cccc(C(F)(F)F)c3)c3ccccc23)ccc1C", "activity change, negative = inhibition": "8.87%"},
      {"compound": "OCCC(F)(F)C(F)(F)C(F)(F)C(F)(F)C(F)(F)C(F)(F)C(F)(F)C(F)(F)F", "activity change, negative = inhibition": "1.78% [at 201 µM]"},
      {"compound": "CSc1ccc(CCNC(=O)c2cc(C)nc3c2c(C)nn3-c2cccc(F)c2)cc1", "activity change, negative = inhibition": "6.29%"},
      {"compound": "CCC(C(=O)Nc1cc(OC)ccc1OC)n1c(=O)c(C(F)(F)F)nc2ccccc21", "note": "(stereo not drawn)", "activity change, negative = inhibition": "-2.12%"},
      {"compound": "Cc1ccc(CNC(=O)c2c(O)nc3c(C)cccn3c2=O)cc1", "activity change, negative = inhibition": "-2.5%"},
      {"compound": "COc1ccccc1-c1noc(CSc2nnc(-c3ccccc3)n2-c2ccc(C)c(C)c2)n1", "activity change, negative = inhibition": "10.2%"},
      {"compound": "COc1ccc(CCNC(=O)c2nn(C)c3c2CSc2ccccc2-3)cc1OC", "activity change, negative = inhibition": "-1.01%"},
      {"compound": "CSc1ccc(C2C(C(=O)Nc3ccccc3)=C(C)Nc3nc4ccccc4n32)cc1", "note": "(stereo not drawn)", "activity change, negative = inhibition": "-8.79%"},
      {"compound": "COc1ccc(-c2cccc(NS(=O)(=O)c3cc(C)c(OC)c(C)c3C)c2)nn1", "activity change, negative = inhibition": "-3.96%"},
      {"compound": "Cc1ccc(OCCSc2nc(-c3cccs3)nc3cc(=O)[nH]n23)cc1Cl", "activity change, negative = inhibition": "-6%"},
      {"compound": "O=C(CSc1nccn1-c1ccc(F)cc1)Nc1cccc2ccccc12", "activity change, negative = inhibition": "-1.67%"},
      {"compound": "Cc1ccc(NC(=O)CN2C(=O)C(c3ccc(F)cc3)=NC23CCCCCC3)c(C)c1", "activity change, negative = inhibition": "-0.31%"},
      {"compound": "Cc1ccc(NC(=O)c2nc(S(=O)(=O)Cc3cccc(C)c3)ncc2Cl)cc1", "activity change, negative = inhibition": "-0.903%"},
      {"compound": "CC(C)c1ccc(NC(=O)c2ccc(Cn3nc(N4CCN(c5ccccc5)CC4)ccc3=O)o2)cc1", "activity change, negative = inhibition": "0.615%"},
      {"compound": "CCOC(=O)c1ccc(NC(=O)c2c(NCc3cccs3)sc3c2CCCC3)cc1", "activity change, negative = inhibition": "2.18%"},
      {"compound": "COc1ccc(NS(=O)(=O)c2cc3c4c(c2)CC(=O)N4CCC3)cc1Cl", "activity change, negative = inhibition": "5.52%"},
      {"compound": "CCOCCCNC(=O)c1ccc2nc(CCc3ccccc3)oc2c1", "activity change, negative = inhibition": "4.71%"},
      {"compound": "CCOc1ccc(-c2cc(C)n3nc(C(=O)Nc4ccc(C)c(C)c4)cc3n2)cc1", "activity change, negative = inhibition": "3.95%"},
      {"compound": "Clc1ccc(CSc2nncn3c2cc2occc23)cc1", "activity change, negative = inhibition": "3.3%"},
      {"compound": "O=C(Nc1c(C(=O)N2CCN(c3ccc(F)cc3)CC2)oc2ccccc12)c1ccco1", "activity change, negative = inhibition": "5.17%"},
      {"compound": "Cc1ccccc1OCc1ccc(-c2nc(C#N)c(N3CCCCC3)o2)o1", "activity change, negative = inhibition": "0.495%"},
      {"compound": "Clc1nc(Cl)c(Cl)c(Cl)c1Cl", "activity change, negative = inhibition": "2.91% [at 201 µM]"},
      {"compound": "Cc1cc(C)cc(Nc2ncnc3onc(-c4ccc(F)cc4)c23)c1", "activity change, negative = inhibition": "3.63%"},
      {"compound": "CC(=O)OC1=C(C(C)=O)N(Cc2ccccc2)S(=O)(=O)c2ccccc21", "activity change, negative = inhibition": "-0.701%"},
      {"compound": "CCOC(=O)c1ccc(N2C(=O)c3n[nH]c(-c4ccco4)c3C2c2ccc(O)cc2)cc1", "note": "(stereo not drawn)", "activity change, negative = inhibition": "-1.97%"},
      {"compound": "O=c1cc(CSc2ncn[nH]2)[nH]c2ccc(F)cc12", "activity change, negative = inhibition": "-0.923%"},
      {"compound": "CC(C)CCCCCOC(=O)CS", "activity change, negative = inhibition": "3.95% [at 201 µM]"},
      {"compound": "O=C(CCOc1ccccc1)N(Cc1cccnc1)c1nc2ccc(Cl)cc2s1", "activity change, negative = inhibition": "-8.93%"},
      {"compound": "CCN1CCN(c2ncc3c(n2)CC(c2ccccc2O)CC3=O)CC1", "note": "(stereo not drawn)", "activity change, negative = inhibition": "4.08%"},
      {"compound": "Cc1ccc(C2c3[nH]c4ccccc4c3CCN2C(=O)c2cccc(C)c2)cc1", "note": "(stereo not drawn)", "activity change, negative = inhibition": "7.69%"},
      {"compound": "Cc1ccc(C)c(Nc2nnc(-c3ccc(C)c(S(=O)(=O)N4CCCCC4)c3)c3ccccc23)c1", "activity change, negative = inhibition": "-0.116%"},
      {"compound": "COC(=O)CC1Oc2ccccc2-n2cc(-c3ccccc3)nc21", "note": "(stereo not drawn)", "activity change, negative = inhibition": "2.42%"},
      {"compound": "Cc1cccc(NC(c2cccc(F)c2)c2ccc3ccc(C)nc3c2O)n1", "note": "(stereo not drawn)", "activity change, negative = inhibition": "0.0507%"},
      {"compound": "Cc1cccc(NC(=O)CN(c2ccc(C(C)C)cc2)S(=O)(=O)c2c(C)nn(C)c2C)c1C", "activity change, negative = inhibition": "1.49%"},
      {"compound": "COc1cccc(-c2cc(C(=O)Nc3ccc(C)cc3)[nH]n2)c1", "activity change, negative = inhibition": "-2.44%"},
      {"compound": "Cc1ccc2onc(CC(=O)N3CCN(c4ccc(Cl)cc4)CC3)c2c1", "activity change, negative = inhibition": "-4.05%"},
      {"compound": "COc1ccc(N2CCN(S(=O)(=O)CCNC(=O)C(c3ccccc3)c3ccccc3)CC2)cc1", "activity change, negative = inhibition": "1.78%"},
      {"compound": "CCc1ccc(C(=O)CC2(O)C(=O)N(CCc3ccccc3)c3ccc(Br)cc32)cc1", "note": "(stereo not drawn)", "activity change, negative = inhibition": "5.72%"}
    ]}
  ]
}
